Values without a mark were called inactive. Inconclusive results are not listed. A call without a number means that no potency is given here. Activity calls are given as the source filed them. The call rests on the fitted dose curve; in most records, active means well fitted curve in the direction sought with a large enough effect; inconclusive means small, poorly fitted or top-dose-only effect, or another doubt; inactive means no such curve, though single readings can be large; an effect the other way counts as inactive or inconclusive.
Columns and labels:
[1] = S16 Schwann cell PMP22 intronic element firefly luciferase assay (AID 624032); further: nearly all actives have a fitted effect of over 30% in size
How it was run: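 Luciferase reporter of PMP22 intronic-element expression in stably transfected S16 rat Schwann cells, read by ONE-Glo luminescence after 24 h compound exposure at 37 C. Activity scaled between DMSO (0%) and positive-control PTC124; concentration-effect curves quality-classified.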

CP194 = test: qHTS profiling for inhibitors of Plasmodium falciparum proliferation (AID 504749); further: nearly all actives have a fitted effect of over 60% in size; further: potency means the concentration at half of the fitted maximal effect; details: P. falciparum in erythrocytes, SYBR Green DNA, 72 h; series mostly up to 12.8 µM
How it was run: (§1)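 Infected RBCs, 0.3% parasitemia/2.5% Hct final; cpd 72 h, 37 C, 5% CO2; lysis buffer with saponin/triton/SYBR Green I, o/n RT dark; FI 485/535; norm. to artemisinin (0.29 uM) and DMSO.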

CP211 = test: as above; details: P. falciparum in erythrocytes, SYBR Green DNA, 72 h; series mostly up to 12.8 µM
How it was run: as §1

CP215 = test: as above; details: P. falciparum in erythrocytes, SYBR Green DNA, 72 h; series mostly up to 12.8 µM
How it was run: as §1

CP237 = test: as above; details: P. falciparum in erythrocytes, SYBR Green DNA, 72 h; series mostly up to 12.8 µM
How it was run: as §1

CP260 = test: as above; details: P. falciparum in erythrocytes, SYBR Green DNA, 72 h; series mostly up to 12.8 µM
How it was run: as §1

CP269 = test: as above; details: P. falciparum in erythrocytes, SYBR Green DNA, 72 h; series mostly up to 12.8 µM
How it was run: as §1

CP315 = test: as above; details: P. falciparum in erythrocytes, SYBR Green DNA, 72 h; series mostly up to 12.8 µM
How it was run: as §1

CP335 = test: as above; details: P. falciparum in erythrocytes, SYBR Green DNA, 72 h; series mostly up to 12.8 µM
How it was run: as §1

DFO2036 = test: as above; details: P. falciparum in erythrocytes, SYBR Green DNA, 72 h; series mostly up to 12.8 µM
How it was run: as §1

GB4 = test: as above; details: P. falciparum in erythrocytes, SYBR Green DNA, 72 h; series mostly up to 12.8 µM
How it was run: as §1

P94_40 = test: as above; details: P. falciparum in erythrocytes, SYBR Green DNA, 72 h; series mostly up to 12.8 µM
How it was run: as §1

PC26 = test: as above; details: P. falciparum in erythrocytes, SYBR Green DNA, 72 h; series mostly up to 12.8 µM
How it was run: as §1

[2] = biological target: Cytochrome P450 3A4 (Homo sapiens) (UniProt P08684); test: qHTS Assay for Inhibitors and Substrates of Cytochrome P450 3A4 (AID 884); further: potency means the concentration at half of the fitted maximal effect; nearly all actives have a fitted effect of over 50% in size
How it was run: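 20 nM human CYP3A4 with 25 uM Luciferin-PPXE (at KM) in 200 mM KPO4, preincubated 10 min with compound; NADPH regeneration started a 60 min RT reaction. Luciferin detected by luminescence, normalized to 57 uM ketoconazole as full inhibition.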

[3] = biological target: Cytochrome P450 3A4 (Homo sapiens) (UniProt P08684); test: qHTS Assay for Activators of Cytochrome P450 3A4 (AID 885); further: nearly all actives have a fitted effect of over 65% in size
How it was run: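 20nM CYP3A4 + 25uM Luciferin-PPXE (=KM), 200mM KPO4; cpd 10 min RT; NADPH regen, 60 min RT; stop w/ detection buffer, 20 min; luminescence. Normalized to 57 uM ketoconazole.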

[4] = biological target: ATP-dependent 6-phosphofructokinase (Trypanosoma brucei brucei) (UniProt O15648); test: qHTS Assay to Find Inhibitors of T. brucei phosphofructokinase: hit validation (AID 492961);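 further: luminescence reports ADP formed as PFK phosphorylates fructose-6-phosphate with ATP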
How it was run: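 ADP-Glo luminescence read-out of ADP formed by 1.25 nM PFK from 0.1 mM ATP and 0.5 mM F6P (TEA pH 8.0, 45 min, RT). Compounds titrated; activity normalized to no-enzyme and full-enzyme controls.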

CP291 = test: qHTS profiling for inhibitors of Plasmodium falciparum proliferation (AID 504749); further: nearly all actives have a fitted effect of over 60% in size; further: potency means the concentration at half of the fitted maximal effect; details: P. falciparum in erythrocytes, SYBR Green DNA, 72 h; series mostly up to 12.8 µM
How it was run: as §1

Sequence of Cytochrome P450 3A4 (Homo sapiens) (P08684 whole entry, looked up): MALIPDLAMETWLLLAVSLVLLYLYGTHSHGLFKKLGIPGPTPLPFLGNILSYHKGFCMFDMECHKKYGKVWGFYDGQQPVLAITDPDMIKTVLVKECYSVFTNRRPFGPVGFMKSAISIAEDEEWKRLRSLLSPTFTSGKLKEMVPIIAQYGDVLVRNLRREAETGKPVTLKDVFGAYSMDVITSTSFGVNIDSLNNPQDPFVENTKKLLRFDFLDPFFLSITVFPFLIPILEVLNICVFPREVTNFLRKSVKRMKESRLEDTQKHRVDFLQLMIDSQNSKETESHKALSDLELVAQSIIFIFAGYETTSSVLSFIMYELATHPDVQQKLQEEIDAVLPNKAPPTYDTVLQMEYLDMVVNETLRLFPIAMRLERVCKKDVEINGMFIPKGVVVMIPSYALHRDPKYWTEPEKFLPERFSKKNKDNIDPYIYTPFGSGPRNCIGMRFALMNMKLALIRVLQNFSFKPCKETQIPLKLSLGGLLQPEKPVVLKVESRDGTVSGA
Sequence of ATP-dependent 6-phosphofructokinase (Trypanosoma brucei brucei) (O15648 whole entry, looked up): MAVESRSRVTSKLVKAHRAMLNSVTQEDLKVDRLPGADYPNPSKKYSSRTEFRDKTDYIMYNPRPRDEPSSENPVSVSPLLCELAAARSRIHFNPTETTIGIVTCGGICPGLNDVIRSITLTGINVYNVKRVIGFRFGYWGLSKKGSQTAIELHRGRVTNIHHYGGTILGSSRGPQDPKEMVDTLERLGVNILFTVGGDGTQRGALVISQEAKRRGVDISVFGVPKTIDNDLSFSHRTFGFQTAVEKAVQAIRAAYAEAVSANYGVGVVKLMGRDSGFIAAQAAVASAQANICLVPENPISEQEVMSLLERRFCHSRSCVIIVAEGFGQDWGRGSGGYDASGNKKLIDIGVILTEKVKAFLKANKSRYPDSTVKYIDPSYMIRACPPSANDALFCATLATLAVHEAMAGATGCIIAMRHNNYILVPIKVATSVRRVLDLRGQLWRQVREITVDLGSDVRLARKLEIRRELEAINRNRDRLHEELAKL

Compound: NC(=O)c1cc[n+](CC2=C(C(=O)[O-])N3C(=O)[C@@H](NC(=O)Cc4cccs4)[C@@H]3SC2)cc1
- Potency [1]: inactive
- Potency (CP194): inactive
- Potency (CP211): inactive
- Potency (CP215): inactive
- Potency (CP237): inactive
- Potency (CP260): inactive
- Potency (CP269): inactive
- Potency (CP315): inactive
- Potency (CP335): inactive
- Potency (DFO2036): inactive
- Potency (GB4): inactive
- Potency (P94_40): inactive
- Potency (PC26): inactive

Compound: N#Cc1cccc(-c2cncnc2-n2ccnc2)c1
- Potency [2]: 2.51 µM (active)
- Potency [3]: inactive

Compound: Cc1ccc(S(=O)(=O)NC(=O)NN2C[C@H]3CCC[C@@H]3C2)cc1
- outcome [4]: inactive
- Potency (CP194): inactive
- Potency (CP211): inactive
- Potency (CP215): inactive
- Potency (CP237): inactive
- Potency (CP260): inactive
- Potency (CP269): inactive
- Potency (CP291): inactive
- Potency (CP315): inactive
- Potency (CP335): inactive
- Potency (DFO2036): inactive
- Potency (GB4): inactive
- Potency (P94_40): inactive
- Potency (PC26): inactive

Compound: CC1(C)O[C@H]2C[C@@H]3[C@H]4CCC5=CC(=O)CC[C@@]5(C)[C@]4(F)[C@@H](O)C[C@@]3(C)[C@@]2(C(=O)CCl)O1
- outcome [4]: inactive
- Potency (CP260): 3.16 µM (active)
- Potency (GB4): 5.73 µM (active)
- Potency (P94_40): 3.16 µM (active)
- Potency (PC26): 6.42 µM (active)

Compound: COc1cc2c(cc1OC)-c1cc3ccc(OC)c(OC)c3c[n+]1CC2
- Potency [3]: inactive

Compound: CC(=O)OCC(=O)[C@@]1(O)[C@H](C)C[C@@H]2[C@H]3CCC4=CC(=O)C=C[C@]4(C)[C@]3(F)[C@@H](O)C[C@@]21C
- outcome [4]: inactive
- Potency [1]: inactive
- Potency (CP194): inactive
- Potency (CP211): inactive
- Potency (CP215): inactive
- Potency (CP237): inactive
- Potency (CP260): inactive
- Potency (CP269): inactive
- Potency (CP291): inactive
- Potency (CP315): inactive
- Potency (CP335): inactive
- Potency (GB4): inactive
- Potency (P94_40): inactive
- Potency (PC26): inactive

Compound: C=CC1=C(C(=O)O)N2C(=O)[C@@H](NC(=O)/C(=N\OCC(=O)O)c3csc(N)n3)[C@@H]2SC1
- Potency (CP194): inactive
- Potency (CP211): inactive
- Potency (CP215): inactive
- Potency (CP237): inactive
- Potency (CP260): inactive
- Potency (CP269): inactive
- Potency (CP291): inactive
- Potency (CP315): inactive
- Potency (CP335): inactive
- Potency (DFO2036): inactive
- Potency (GB4): inactive
- Potency (P94_40): inactive
- Potency (PC26): inactive
